Laboratory results as given in PubChem BioAssay.
“And” between values parts separate entries of the source, which are not always exact repeats. Equal values may be shown once. The source made the active and inactive calls.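 How the source made its calls, unless noted: active means inhibition at or above 50% relative to wild type and mutant plate controls; inactive means inhibition below 50%.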

Columns and labels:
[1] = inhibitors of TNFa-induced NFkB p65 translocation, primary screen, imaging, HUVEC, MLSMR starter and 10KST1 sets (AID 438;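 active means inhibition above 20% together with a positive visual image hit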;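 further: compound added about 3h40 before a 20 min TNFalpha stimulation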;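 on inhibition: signal is the nuclear over cytoplasmic p65 intensity ratio per well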); details: HUVEC TNFa-induced p65 nuclear translocation; cell count: measured here: nuclei count (cytotoxicity indicator), at 2.08 µM; inhibition: at 2 µM, stronger effect = higher value, 0% TNFa-plus-vehicle, 100% no-TNFa wells
[2] = inhibitors of mutant huntingtin aggregation, primary screen, imaging, exon1htt(103Q)mCFP cells, high-content imaging (AID 483;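 active means visual image review flags a hit and inhibition of aggregation exceeds 20%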;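 further: compound exposure lasted 3 days before fixation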;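 on nuclei count: percent of the per-plate median nuclei count of sample wells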); details: exon1htt(103Q)mCFP cell line, aggregate imaging, at 2 µM; inhibition of aggregation: stronger effect = higher value; nuclei count: measured here: cell count, toxicity
[3] = inhibitors of E-selectin induction by TNFa, primary screen, imaging, HUVEC, immunofluorescence, MLSMR starter and 10KST1 sets (AID 487;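 active means visually confirmed hit in the image check and inhibition above 20%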;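 on inhibition: signal is fraction of cell area covered by stained E-selectin grains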;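 on nuclei count: 100% = median nuclei count of all wells on the same plate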); details: HUVEC TNFalpha-induced E-selectin immunofluorescence imaging, at 2 µM; inhibition: stronger effect = higher value; nuclei count: measured here: cell number, toxicity
[4] = DUSP6 inhibitors restoring Erk phosphorylation by chemical complementation, primary imaging in DUSP6-transfected HeLa (AID 609;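 active means compounds giving at least 50% inhibition in the cell-based MKP-3 phosphatase rescue imaging test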;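 on inhibition: phospho-Erk level distribution per well compared with pooled transfected vehicle control wells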); details: HeLa MKP-3 transfected, phospho-Erk imaging KS statistic, at 10 µM, cells stimulated with TPA for 15 min
[5] = target: Dual specificity protein phosphatase 6 (Homo sapiens) (UniProt Q16828); experiment: as above; details: HeLa MKP-3 transfected, phospho-Erk imaging KS statistic; at 10 µM; stronger effect = higher value; cells stimulated with TPA for 15 min
[6] = target: Voltage-gated potassium channel subunit beta-2 (Rattus norvegicus) (UniProt P62483); experiment: KvBeta enzyme negative modulators, primary screen, biochemical, NADPH fluorescence (AID 622;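 active means fluorescence slope higher than the sample average by over 3 SD, cut at about -0.22 in these data, passing the limit was not always enough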;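 further: slope of raw intensity against log time taken from 70 to 1610 s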); details: recombinant KvBeta, 4-cyanobenzaldehyde reduction, at 10 µM, stronger effect = higher value
[7] = target: Voltage-gated potassium channel subunit beta-2 (Rattus norvegicus) (UniProt P62483); experiment: KvBeta positive modulators, primary screen, biochemical, NADPH fluorescence (AID 623;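 active means NADPH fluorescence slope more negative than the mean of all samples by about 3 SD, 99.7% confidence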;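 further: fluorescence intensity change per second fitted from 20 to 320 s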); details: Recombinant KvBeta, NADPH fluorescence decrease slope, 10 min; at 10 µM; stronger effect = lower value
[8] = target: Alpha-2C adrenergic receptor (Homo sapiens) (UniProt P18825); experiment: modulators of alpha2C/GIRK thallium flux, primary screen, cell-based, HEK293 alpha2C/GIRK1/2 (AID 624;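 active means fluorescence slope after compound addition differing from the mean of all screened samples at 99.7% confidence, in either direction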;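 further: slope of fluorescence ratio to pre-addition baseline per second over 15 to 24 s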); details: thallium flux BTC fluorescence, at 10 µM, actives lie on both sides
[9] = inhibitors of larval lipid processing in zebrafish, primary screen, whole organism, PED6 fluorescence, gall bladder and intestine (AID 686;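 active means a full or partial loss of lipid-probe fluorescence in the fish gall bladder, intestine or both, judged by eye; inactive means no fluorescence loss, or compound toxic to the fish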;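 further: larvae 5 to 7 days old with five fish per well; signal comes from phospholipase A2 cleavage of quenched PED6 carried via bile; overnight exposure to compound and PED6 before scoring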); details: Zebrafish larvae PED6 lipid processing, fluorescence scoring; screened at 20 µM (by protocol)
[10] = inhibitors of Chlamydomonas gravitaxis, primary screen, whole organism, Chlamydomonas reinhardtii, WT vs cilia-less mutant, absorbance, 96-well (AID 463189); details: OD600 absorbance, 2 days, at 10 µM, stronger effect = higher value;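 further: 0% = wild type cc124 cells in DMSO and 100% = ciliumless bld1 mutant cells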
[11] = inhibitors of Sendai virus-induced IRF3 signaling, primary screen, TLR/RLR signaling modifier project, cell-based, Sendai virus stimulus, luciferase, 10K MLSCN set (AID 602276;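 active means inhibition at or above 50% at 10 µM; inactive means inhibition below 50%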;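 further: firefly luciferase from ISG56 promoter only with Renilla not read in this screen; 0% = Sendai virus plus DMSO and 100% = medium plus DMSO without virus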); details: HEK293 RL24 IRF3 luciferase reporter, at 10 µM, stronger effect = higher value
[12] = inhibitors of poly I:C-induced TLR3 signaling, primary screen, cell-based, poly I:C stimulus, luciferase, 10K MLSCN set (AID 602277;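 active means inhibition of the reporter signal at or above 50%; inactive means inhibition below 50%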); details: HEK293-TLR3 RL24 IRF3 luciferase reporter, at 10 µM, stronger effect = higher value
[13] = measured here: cell density z-score
[14] = measured here: nuclear c-Myc green intensity z-score
[15] = measured here: nuclear pErk red intensity z-score, stronger effect = higher value

Chain of Alpha-2C adrenergic receptor (Homo sapiens) (P18825 whole entry, looked up): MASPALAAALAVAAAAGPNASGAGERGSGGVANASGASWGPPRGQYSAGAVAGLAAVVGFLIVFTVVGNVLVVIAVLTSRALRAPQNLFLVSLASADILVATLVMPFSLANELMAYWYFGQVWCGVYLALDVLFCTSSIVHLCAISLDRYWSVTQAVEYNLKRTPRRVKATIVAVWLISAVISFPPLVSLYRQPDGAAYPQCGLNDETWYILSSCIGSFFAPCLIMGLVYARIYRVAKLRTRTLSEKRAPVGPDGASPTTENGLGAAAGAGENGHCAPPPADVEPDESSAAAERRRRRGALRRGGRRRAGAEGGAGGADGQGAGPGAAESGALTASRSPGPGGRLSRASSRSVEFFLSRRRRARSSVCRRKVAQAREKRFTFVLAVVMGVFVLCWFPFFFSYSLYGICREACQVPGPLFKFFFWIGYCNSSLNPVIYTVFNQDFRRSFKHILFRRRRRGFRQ
Chain of Voltage-gated potassium channel subunit beta-2 (Rattus norvegicus) (P62483 whole entry, looked up): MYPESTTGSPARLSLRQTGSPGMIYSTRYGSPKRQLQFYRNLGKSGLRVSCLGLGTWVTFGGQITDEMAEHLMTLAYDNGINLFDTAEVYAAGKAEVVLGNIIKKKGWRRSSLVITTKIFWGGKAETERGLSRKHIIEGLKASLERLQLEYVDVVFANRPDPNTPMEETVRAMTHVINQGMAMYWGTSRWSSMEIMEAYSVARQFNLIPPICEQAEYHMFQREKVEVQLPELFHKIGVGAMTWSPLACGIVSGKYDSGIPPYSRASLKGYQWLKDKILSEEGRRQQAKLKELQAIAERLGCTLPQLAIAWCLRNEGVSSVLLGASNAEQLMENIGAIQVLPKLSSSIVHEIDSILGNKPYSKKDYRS
Chain of Dual specificity protein phosphatase 6 (Homo sapiens) (Q16828 whole entry, looked up): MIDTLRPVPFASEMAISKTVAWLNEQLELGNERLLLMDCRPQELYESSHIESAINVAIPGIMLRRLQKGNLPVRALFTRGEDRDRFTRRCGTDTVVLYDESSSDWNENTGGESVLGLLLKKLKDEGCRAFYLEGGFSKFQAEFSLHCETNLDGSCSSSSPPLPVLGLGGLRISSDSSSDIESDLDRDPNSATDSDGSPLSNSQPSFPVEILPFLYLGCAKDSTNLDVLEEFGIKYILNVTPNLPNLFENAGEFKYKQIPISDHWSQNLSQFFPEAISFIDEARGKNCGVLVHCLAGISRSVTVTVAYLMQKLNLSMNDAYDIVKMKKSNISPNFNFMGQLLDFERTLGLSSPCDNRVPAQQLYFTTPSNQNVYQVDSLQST

SMILES | cell count [1] | inhibition [1] | inhibition of aggregation [2] | nuclei count [2] | inhibition [3] | nuclei count [3] | z-score [4, 13] | z-score [4, 14] | z-score [4, 15] | inhibition [5] | fluorescence slope [6] | NADPH fluorescence slope [7] | slope [8] | outcome [9] | inhibition [10] | inhibition [11] | inhibition [12]
Cn1cc(NC(=O)c2cc(NC(=O)c3cc(NC=O)cn3C)cn2C)cc1C(=O)NCCC(=N)N | 571 | -3.6% (inactive) | -13.8% (inactive) | 96.4% | -15.4% (inactive) | 95.1% | -1.3 | 0.0863 | -0.177 | -0.493% (inactive) | -0.499 (inactive) | -3.2e-05 (inactive) | 0.00517 (inactive) | inactive | -16.5% (inactive) | 19.8% (inactive) | 37.3% (inactive)
CNCCCC12CCC(c3ccccc31)c1ccccc12 | 541 | -4.8% (inactive) | 19.8% (inactive) | 83.4% | -80.6% (inactive) | 114% | -1.24 | 0.435 | 1.73 | 3.45% (inactive) | -0.501 (inactive) | -9.7e-05 (inactive) | 0.00463 (inactive) | inactive | 6.33% (inactive) and 2.26% (inactive) | -23.6% (inactive) | 55.4% (active)
CCCCn1cnc2c(c1=O)c1nc3ccccc3nc1n2Cc1ccc2c(c1)OCO2 | 588 | -2% (inactive) | -18.6% (inactive) | 101% | -78% (inactive) | 129% | 0.775 | -1.04 | -0.0661 | -4.7% (inactive) | -0.159 (inactive) | 1.1e-05 (inactive) | 0.00729 (inactive) | inactive | 10.8% (inactive) | 7.61% (inactive) | 1.84% (inactive)
Cc1cc(C)c(C#N)c(SCc2[nH]nc3c2C(c2ccccc2)C(C#N)=C(N)O3)n1 (configuration not stated) | 633 | -7.7% (inactive) | 5.8% (inactive) | 104% | -6.9% (inactive) | 114% | 0.152 | -0.343 | 0.203 | -7.28% (inactive) | -0.571 (inactive) | 2.5e-06 (inactive) | 0.00484 (inactive) | inactive | 31.6% (inactive) | 12.1% (inactive) | 20.3% (inactive)
CCN(CC)C(=O)CSC1=C(C#N)C(c2ccco2)C(C(=O)OCCOC)=C(C)N1 (configuration not stated) | 393 | -8.6% (inactive) | 15.4% (inactive) | 104% | -184% (inactive) | 152% | 0.81 | -0.0131 | 1.47 | -3.98% (inactive) | -0.378 (inactive) | -3e-05 (inactive) | 0.00415 (inactive) | inactive | 14% (inactive) | 2.19% (inactive) | 16.7% (inactive)
CN(C)c1nc(N(C)C)nc(N(C)C)n1 | 680 | -4.1% (inactive) | 1.6% (inactive) | 109% | -118% (inactive) | 129% | 1.31 | -0.357 | -1.49 | 11.3% (inactive) | -0.459 (inactive) | 2.8e-05 (inactive) | 0.0048 (inactive) | inactive | 4.91% (inactive) and -7.01% (inactive) | 14.2% (inactive) | 32.5% (inactive)
O=C(O)CCc1cc(I)c(Oc2ccc(O)c(I)c2)c(I)c1 | 623 | -9.5% (inactive) | -4.4% (inactive) | 107% | -120% (inactive) | 127% | 1.17 | -0.143 | 0.645 | 9.37% (inactive) | -0.522 (inactive) | -5.4e-05 (inactive) | 0.00395 (inactive) | inactive | 3.29% (inactive) | 21.3% (inactive) | 34.6% (inactive)
CCC(NC(C)C)C(O)c1ccc(O)c2[nH]c(=O)ccc12 (configuration not stated) | 682 | -3% (inactive) | -11.3% (inactive) | 109% | -80% (inactive) | 142% | 0.193 | 0.138 | 0.273 | 13.3% (inactive) | -0.49 (inactive) | -3.3e-05 (inactive) | 0.00523 (inactive) | inactive | 23.9% (inactive) | 17.4% (inactive) | 45.8% (inactive)
Cn1nnc2c(sc3nc(N4CCOCC4)c4c(c32)CCCC4)c1=O | 611 | -5.6% (inactive) | 21.6% (inactive) | 109% | -120% (inactive) | 114% | 3.22 | -0.738 | -2.88 | 28.6% (inactive) | -0.348 (inactive) | -2.4e-05 (inactive) | 0.00477 (inactive) | inactive | -8.88% (inactive) | -5.47% (inactive) | -2.11% (inactive)
COc1ccc(C(=O)Nc2cccnc2)cc1C(=O)Nc1cccnc1 | 654 | 4.4% (inactive) | -4.7% (inactive) | 101% | -4.7% (inactive) | 72.8% | 0.737 | -0.175 | -0.517 | 23.4% (inactive) | -0.448 (inactive) | -4.6e-05 (inactive) | 0.00454 (inactive) | inactive | -3.27% (inactive) | 11.5% (inactive) | 36% (inactive)
CN(C)CCCN1c2ccccc2Sc2ccc(Cl)cc21 | 556 | 0% (inactive) | 14.2% (inactive) | 101% | -64.8% (inactive) | 123% | 1.02 | 0.553 | -0.0543 | -0.828% (inactive) | -0.472 (inactive) | -6e-05 (inactive) | 0.00356 (inactive) | inactive | 67.6% (active) and 162% (active) | 16.5% (inactive) | 40.1% (inactive)
NS(=O)(=O)c1cc2c(cc1Cl)NC(C(Cl)Cl)NS2(=O)=O (configuration not stated) | 646 | -8.4% (inactive) | 4.9% (inactive) | 109% | -57% (inactive) | 134% | -1.31 | -0.533 | 1.7 | -4.44% (inactive) | -0.512 (inactive) | -2e-05 (inactive) | 0.00475 (inactive) | inactive | 3.47% (inactive) | 13.9% (inactive) | 35.5% (inactive)
CCN(CC)CCOC(=O)C1(C2CCCCC2)CCCCC1 | 520 | -11.3% (inactive) | 17.1% (inactive) | 96% | -57.3% (inactive) | 118% | -0.235 | -0.682 | 1.64 | -6.41% (inactive) | -0.494 (inactive) | -5.1e-05 (inactive) | 0.00415 (inactive) | inactive | -2.13% (inactive) and -31% (inactive) | 10.2% (inactive) | 38.4% (inactive)
Cc1ccccc1C(OCCN(C)C)c1ccccc1 (configuration not stated) | 644 | -4.5% (inactive) | -3% (inactive) | 89% | -41.9% (inactive) | 103% | -0.367 | -1.7 | 0.158 | -0.828% (inactive) | -0.48 (inactive) | -2.2e-05 (inactive) | 0.00302 (inactive) | inactive | 24.9% (inactive) and 29.3% (inactive) | 22.3% (inactive) | 42.3% (inactive)
CCCC(=O)N(Cc1cc2ccccc2[nH]c1=O)c1ccccc1OC | 429 | -16.8% (inactive) | -1.6% (inactive) | 94.8% | -133% (inactive) | 166% | 1.04 | -0.344 | -0.503 | 17.7% (inactive) | -0.364 (inactive) | -8.5e-06 (inactive) | 0.00461 (inactive) | inactive | 27.4% (inactive) | 12% (inactive) | 14.8% (inactive)
CCC1=C(C(=O)OC)C(c2cc(OC)ccc2OC)C(C#N)=C(N)O1 (configuration not stated) | 296 | -8.8% (inactive) | 6.8% (inactive) | 106% | -58% (inactive) | 129% | 1.11 | 0.712 | -2.04 | 5.65% (inactive) | -0.478 (inactive) | -0.000233 (inactive) | 0.00469 (inactive) | inactive | -0.583% (inactive) | 17% (inactive) | 24% (inactive)
COC(=O)[C@@H](N)Cc1ccc(O)cc1 | 550 | -6.9% (inactive) | 4.1% (inactive) | 91.1% | -9.7% (inactive) | 107% | -0.0639 | 0.189 | 0.26 | 11.3% (inactive) | -0.496 (inactive) | -7.7e-05 (inactive) | 0.00529 (inactive) | inactive | 15.2% (inactive) | 15.4% (inactive) | 27.7% (inactive)
CC(C)(C)n1cnc2cc(NS(=O)(=O)c3ccc(Br)cc3)ccc21 | 543 | -1.5% (inactive) | -9.9% (inactive) | 99.9% | -37% (inactive) | 108% | 0.246 | 1.31 | -0.322 | -5.26% (inactive) | -0.373 (inactive) | 2.9e-05 (inactive) | 0.00461 (inactive) | inactive | -15% (inactive) | 15.5% (inactive) | 13.8% (inactive)
COc1cc([C@@H]2[C@H]3CN(C)CC=C3C(C#N)=C(N)C2(C#N)C#N)cc2c1OCO2 | 394 | -2.2% (inactive) | 31.8% (inactive) | 111% | -39.2% (inactive) | 109% | 0.739 | -0.834 | 0.31 | 57.9% (inactive) | -0.309 (inactive) | 9.9e-07 (inactive) | 0.00454 (inactive) | inactive | 38% (inactive) | 4.57% (inactive) | 19.8% (inactive)
CCOC(=O)N1CCC(=C2c3ccc(Cl)cc3CCc3cccnc32)CC1 | 695 | -7.4% (inactive) | -15% (inactive) | 106% | -79.3% (inactive) | 132% | 1.11 | 0.137 | -0.637 | 27.1% (inactive) | -0.512 (inactive) | -3.2e-05 (inactive) | 0.00337 (inactive) | inactive; toxic | -6.14% (inactive) and -3.57% (inactive) | -15.2% (inactive) | -34% (inactive)
C1CCC(C(CC2CCCCN2)C2CCCCC2)CC1 (configuration not stated) | 585 | 4.5% (inactive) | -15.7% (inactive) | 101% | 0.5% (inactive) | 138% | 0.673 | 1.64 | 0.659 | 8% (inactive) | -0.498 (inactive) | -1.1e-05 (inactive) | 0.0027 (inactive) | inactive | 162% (active) | 33.8% (inactive) | 36.5% (inactive)
